# Results filed as inconclusive are left out. Where a call stands in place of a potency, no number is given. Calls of active or inactive are those of the source. Calls come from the whole dose curve; as a rule, active = well fitted inhibition curve with a large enough effect; inconclusive = small, poorly fitted or top-dose-only effect; inactive = no such curve, though single readings can be large or run the other way.
# Assay: qHTS Assay for Lipid Storage Modulators: 3T3L1 Assay against Probe and Analogs
# Conditions: 3T3-L1 lipid droplets, BODIPY imaging, oleic acid, 18-24 h; series mostly up to 46.1 µM
# Outline: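 Lipid droplet number and size, plus cell count, were measured by imaging BODIPY- and Hoechst-stained 3T3L1 cells. Compounds (0.46% DMSO final) were co-incubated for 18-24 h with oleic acid, added at 400 uM, to induce droplets. Triacsin C served as control.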
row,Compound,Potency
1,O=C(NC1CCCc2c1cnn2-c1ccc(F)cc1F)c1cnon1 (centres undefined),inactive
2,CN(C)CC(=O)NC1CCCc2c1cnn2-c1ccc(F)cc1F (centres undefined),inactive
3,CCOc1ccc(CCNC(=O)c2ccc(N3N=C(C)CC3=O)cc2)cc1OCC,inactive
4,O=C(NC1CCCc2c1cnn2-c1ccc(F)cc1F)c1cccc(=O)[nH]1 (centres undefined),inactive
5,CCOC(=O)C1CCN(C(=O)C(C)(C)NC(=O)Nc2ccc(CN3CCOCC3)cc2)CC1,inactive
6,CCOc1ccc(CCNC(=O)c2cc3sccc3n2C)cc1OCC,inactive
7,CC(C)(C)OC(=O)NCCOCCOCCOc1ccc(-n2ncc3c2CCCC3NC(=O)c2ccccn2)cc1 (centres undefined),inactive
8,CCn1c(C(=O)NCCc2ccc(OC)c(OC)c2)cc2sccc21,inactive
9,CCOC(=O)C1CCN(C(=O)C(C)(C)NC(=O)Nc2cccc(C(=O)OC)c2)CC1,inactive
10,COc1cc(C)c(Sc2cnc(NC(=O)c3ccc(CNC(C)C(C)(C)C)cc3)s2)cc1C(=O)N1CCN(C(C)=O)CC1 (centres undefined),3.32 µM (active)
11,Cc1ccc(NC(=O)c2ccc(CN3CCN(C)CC3)cc2)cc1Nc1nc(-c2cccnc2)cs1,inactive
12,O=C(NCCc1ccc2c(c1)OCO2)c1cc2sccc2n1Cc1ccccc1,inactive
13,O=C(Nc1cccc2c1cnn2-c1ccc(F)cc1)c1ccccn1,inactive
14,O=C(N[C@H]1CCCc2c1cnn2-c1ccc(F)cc1F)c1ccccn1,inactive
15,CCOC(=O)C1CCN(C(=O)C(C)(C)NC(=O)Nc2cccc(-c3csc(C)n3)c2)CC1,inactive
16,CCOc1ccc(CCNC(=O)c2cc3sccc3[nH]2)cc1OCC,4.69 µM (active)
17,CCOc1ccc(CCNC(=O)c2cc3sccc3n2Cc2ccccc2)c(F)c1OCC,0.526 µM (active)
18,CCOC(=O)C1CCN(C(=O)C2(NC(=O)Nc3ccccc3Cl)CC2)CC1,inactive
19,CCOC(=O)C1CCN(C(=O)C(C)(C)NC(=O)Nc2ccc([N+](=O)[O-])cc2)CC1,inactive
20,O=C(NCCc1ccc(O)c(O)c1)c1cc2sccc2n1Cc1ccccc1,inactive
21,O=C(NC1CCCc2c1cnn2-c1cccc(O)c1)c1ccccn1 (centres undefined),inactive
22,CCOc1cc(CCNC(=O)c2cc3sccc3n2Cc2ccccc2)cc(F)c1OCC,0.0526 µM (active)
23,O=C(c1cc2sccc2n1Cc1ccccc1)N(CCc1ccc(O)c(O)c1)Cc1ccccc1,inactive
24,CCOC(=O)C1CCN(C(=O)C(C)(C)NC(=O)Nc2ccc3sccc3c2)CC1,inactive
25,O=C(Cc1ccccc1)NC1CCCc2c1cnn2-c1ccc(F)cc1F (centres undefined),inactive
26,O=C(O)c1cccc(-c2noc(-c3ccccc3F)n2)c1,2.64 µM (active)
27,CCOc1cc(F)c(CCNC(=O)c2cc3sccc3n2Cc2ccccc2)cc1OCC,0.0148 µM (active)
28,O=C(O)CCc1ccc(NCc2cccc(Oc3ccccc3)c2)cc1,inactive
29,Cc1cccc(-c2ccc3ncnc(NCc4cccc(F)c4)c3c2)c1,inactive

# From PubChem BioAssay AID652180 (National Center for Advancing Translational Sciences (NCATS), 2013)
